Holding throughout (test): NCI-60 one-dose screen, 48 h (100 = growth as untreated, 0 = no growth, -100 = all killed)
Holding throughout (details): 10 µM unless noted

The subject of assay [1] is NCI-H23 lung.
For assay [2], the system named is NCI-H226 lung.
The subject of assay [3] is NCI-H322M lung.
Assay [4] concerns HOP-62 NSCLC.
Assay [5] deals with HOP-92 NSCLC.
For assay [6], the system named is NCI-H522 lung.
The subject of assay [7] is A549/ATCC NSCLC.
Assay [8] has as its system 786-0 renal.
Assay [9] concerns COLO 205 colon.
Assay [10] relates to DU-145 prostate.
In assay [11] the test system is K-562 leukemia.
Assay [12] has as its system MALME-3M melanoma.
For assay [13], the system named is MDA-MB-231 breast.
Assay [14] has as its system RXF 393 renal.
Assay [15] relates to SF-268 CNS.
The test system of assay [16] is SF-295 CNS.
The subject of assay [17] is SF-539 CNS.
For assay [18], the system named is UACC-257 melanoma.
The test system of assay [19] is M14 melanoma.
Assay [20] deals with NCI-H460 lung.

Consider eight compounds from PubChem BioAssay (NCI).

This is part of a sample that, as a whole, favours compounds with a hit. Of some 83,000 tested, about 20% had one in any assay.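 For each line, cells grew in 96-well plates with the test compound present at a single concentration for 48 hours.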 A number with no mark means an inactive call. Calls of active or inactive are those of the source. Rule for the calls: active = growth percent below 10; inactive = the rest.

In the case of `Cc1ccc(NC2CC(=O)N(c3c(C)cc(C)cc3C)C2=O)c(C)c1` (stereo not given), the growth was 108% in [1]; 109% in assay [2]; 101% in [3]; 110% in assay [4]; 94.5% in assay [5]; 98.6% in assay [6]. The growth is 102% in assay [7]; 105% in assay [8]; 123% in assay [9]; 105% in [10]; 98.2% in [11]; 97.7% in assay [12]. Further, the growth in [13] is 103%; in assay [14], 124%; in assay [15], 101%; in assay [16], 111%; in assay [17] it was 102%; in assay [18], 99.6%. Moreover, the growth in assay [19] is 107%.
Regarding `Cc1cc(C)nc(NC(N)=NCCc2ccccc2)n1`, the growth in assay [1] is 50.4%; in assay [2] it was 52.6%; in [3] it was 52.1%; in assay [4] it was 52.4%; in [20], 23.9%; in assay [5], 39.2%. In addition, the growth in assay [6] was 29.9%; in [7] it was 33.1%; in assay [8], 50.1%; in [9], 40.1%; in assay [10], 42.6%; in assay [13], 51.6%. Besides, the growth was 51.4% in assay [14]; 39.5% in assay [15]; 36.7% in assay [17]; 30.2% in assay [18]; 31.8% in [19].
On to `C=C(C)[C@@H]1CC[C@]2(C)[C@H](CC[C@@H]3[C@H]4[C@H]5OC[C@@]4(CCC5(C)C)CC[C@]32C)[C@@]1(C)CCCN`, for which the growth is 83.3% in [1]; 100% in [2]; 30.9% in [3]; 96.3% in assay [4]; 50.9% in assay [5]; 97.6% in assay [6]. Also, the growth is 55.1% in assay [7]; 49.1% in assay [8]; -58.2% (active) in assay [9]; 66.2% in assay [10]; 3.82% (active) in assay [11]; -48.5% (active) in [12]. Also, the growth is 16.7% in assay [13]; 17.4% in assay [14]; 92.1% in assay [15]; -4.38% (active) in [16]; 87% in [17]; 101% in assay [18]. Also, the growth in [19] was 25.8%.
As to `COC(=O)C(N)CSC(c1ccccc1)(c1ccccc1)c1ccccc1` (stereo not given), the growth in assay [1] is 45.5%; in assay [2], 77.6%; in assay [3] it was 9.37% (active); in [4], 44.6%; in assay [20], 8.85% (active); in assay [5], 55.1%. For the same compound, the growth in assay [6] is -43.6% (active); in assay [7], 31.3%; in [8] it was 53.7%; in [9] it was 1.18% (active); in [10] it was -24.3% (active); in [12], 31.8%. Further, the growth is 3.44% (active) in assay [13]; 1.07% (active) in assay [14]; 28.4% in assay [15]; -11.7% (active) in assay [17]; -6.93% (active) in [19].
In the case of `C[N+](C)(CCCCCC[N+](C)(C)C1c2ccccc2-c2ccccc21)C1c2ccccc2-c2ccccc21`, the growth in assay [1] is 103%; in [2] it was 108%; in assay [3], 131%; in assay [4] it was 113%; in assay [5], 117%; in assay [6], 80.9%. Further, the growth in assay [7] was 102%; in [8], 112%; in [9] it was 106%; in [10], 118%; in assay [11], 99.5%; in assay [12] it was 104%. For the same compound, the growth in [13] was 115%; in assay [14], 113%; in assay [15], 111%; in assay [17], 102%; in assay [18], 103%; in assay [19], 106%.
Turning to `O=C(/C=C\c1ccc2c(c1)OCO2)/C=C/c1ccc2c(c1)OCO2`, the growth is 84.8% in [1]; 67.7% in [2]; 99.2% in [3]; 91.4% in assay [4]; 87.8% in assay [5]; 97.4% in assay [6]. For the same compound, the growth is 92.9% in assay [7]; 64.6% in assay [8]; 110% in assay [9]; 90.7% in [10]; 4.27% (active) in assay [11]; 98.2% in assay [12]. Moreover, the growth in [14] is 85%; in assay [15] it was 93.3%; in assay [16], 89.7%; in [17], 26.2%; in assay [18], 98.2%; in assay [19], 40%.
As to `O=C(NC(Cc1cn(Cc2ccccc2)cn1)C(=O)O)OCC1c2ccccc2-c2ccccc21` (stereo not given), the growth was 98.7% in [1]; 102% in [2]; 106% in [3]; 101% in assay [4]; 115% in [20]; 107% in [5]. Also, the growth was 84.2% in assay [6]; 104% in [7]; 102% in assay [8]; 110% in assay [9]; 113% in [10]; 88.8% in assay [11]. Moreover, the growth in assay [13] was 133%; in [14] it was 117%; in assay [15] it was 107%; in assay [17], 94.6%; in [18] it was 99.1%; in assay [19] it was 99.8%.
With `CCCNc1nc(N(C)O)nc(N(C)O)n1`, the growth in assay [1] was 41.3%; in assay [2], 62.9%; in [3] it was 41.5%; in assay [4], 16.6%; in assay [5], 45.2%; in assay [6] it was 37%. Further, the growth in assay [7] is 41.3%; in [8], 7.79% (active); in assay [9] it was 9.94% (active); in assay [10] it was 24.9%; in assay [11] it was 50.7%; in [12] it was 83.2%. The growth in assay [13] was 39.5%; in [14] it was 39%; in assay [15] it was 35.2%; in [16], 21.5%; in assay [17] it was 27.1%; in [18], 56.2%. The growth in assay [19] is 20.7%.
